# Calls of active or inactive are those of the source. Unless noted, the rule behind the calls is not given here.
# Columns and labels:
# [1] = HepG2 liver cancer cell viability effects, profiling panel, resazurin fluorescence, 24 h, PK04 Diversity Set (AID 1172); conditions: higher = more signal
# [2] = basal S. cerevisiae growth modulation, no modifier, primary screen, OD600, strain BY4716, 24 h, basal condition (AID 1173); conditions: OD600, 24 h, higher = more signal, called active from +8 up or from −8 down
# [3] = MM1S myeloma cell viability, profiling panel, resazurin fluorescence, basal, 24 h, PK04 Diversity Set (AID 1174); conditions: higher = more signal, called active from +8 up or from −8 down;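 note: MM1S multiple myeloma cell line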
# [4] = molecular target: Dihydroorotate dehydrogenase (quinone), mitochondrial (Plasmodium falciparum (isolate 3D7)) (UniProt Q08210); experiment: PfDHODH enzyme inhibitors, primary screen, biochemical, C-terminal His tag, absorbance 600 nm (AID 1175); conditions: DCIP absorbance 600 nm, higher = more signal, called active from +8 up or from −8 down;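 note: recombinant parasite enzyme with a five histidine tag at its C terminus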
# [5] = P. aeruginosa biofilm formation inhibitors, primary screen, strain PAO1, LB-PBS medium, absorbance 600 nm (AID 1176); conditions: P. aeruginosa PAO1 growth/biofilm, A600, 12 h; higher = more signal
# [6] = S. cerevisiae RM11-1a growth modifiers, primary screen, strain RM11-1a, OD600, basal, 24 h (AID 1177); conditions: OD600, 24 h, higher = more signal, called active from +8 up or from −8 down;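 note: cultures grown under basal conditions with no added stressor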
# [7] = E. coli acrAB mutant growth effects, primary screen, E. coli filamentation inducers, strain DRC39, OD650, 24 h (AID 1178); conditions: higher = more signal, called active from +8 up or from −8 down;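 note: growth measured as culture turbidity by optical density at 650 nm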
# [8] = E. coli acrAB mutant growth effects, primary screen, E. coli filamentation inducers, strain DRC39, OD650, 48 h (AID 1179);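 note: screen aims at cell division blockers that make cells filament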; conditions: E. coli DRC39 delta-acrAB growth, higher = more signal, called active from +8 up or from −8 down
# [9] = RPMI8226 myeloma cell viability, profiling panel, resazurin fluorescence, basal, 24 h, PK04 Diversity Set (AID 1180); conditions: higher = more signal;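 note: RPMI8826 multiple myeloma cell line at 5000 cells per well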
# [10] = molecular target: E3 ubiquitin-protein ligase XIAP (Homo sapiens) (UniProt P98170); experiment: XIAP binders, primary screen, biophysical, small-molecule microarray, fluorescence 635 nm (AID 1181); conditions: small-molecule microarray binding, higher = more signal;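 note: score merges 667 nm emission and signal to noise over triplicate slides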
# [11] = system: XIP peptide (Xip251-270) binding; experiment: small-molecule binders of XIP peptide, primary screen, biochemical, small-molecule microarray, fluorescence 635/667 nm, 0.1 µg/mL protein (AID 1182); conditions: fluorescent protein binding, 635 nm, higher = more signal, called active from +8 up or from −8 down
# [12] = system: XIP peptide (Xip251-270); experiment: small-molecule binders of XIP peptide, primary screen, biochemical, small-molecule microarray, fluorescence 635/667 nm, 0.5 µg/mL protein (AID 1183); conditions: small-molecule microarray binding, fluorescence 635 nm; higher = more signal
# [13] = Plasmodium falciparum growth inhibition, primary screen, strain 3D7, DAPI fluorescence, 100 nL (AID 1184);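 note: parasites grown inside human red blood cells in medium with human serum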; conditions: P. falciparum 3D7 growth, 3 d, higher = more signal
# [14] = molecular target: Homeobox protein Hox-A13 (Mus musculus) (UniProt Q62424); experiment: inhibitors of HoxA13-DNA binding, primary screen, biochemical, fluorescence polarization, labeled oligonucleotide (AID 1185); conditions: 15 min, higher = more signal, called active from +8 up or from −8 down
# [15] = inhibitors of hydroxyurea-induced Chk1 phosphorylation, primary screen, imaging, HeLa, phospho-Chk1 antibody, percent positive cells (AID 1186); conditions: hydroxyurea-induced phospho-Chk1 immunofluorescence imaging, higher = more signal
# [16] = inhibitors of hydroxyurea-induced Chk1 phosphorylation, primary screen, imaging, HeLa, phospho-Chk1 nuclear intensity (AID 1187); conditions: hydroxyurea-induced phospho-Chk1 immunofluorescence imaging, higher = more signal
# Sequence of Homeobox protein Hox-A13 (Mus musculus) (Q62424 whole entry, looked up): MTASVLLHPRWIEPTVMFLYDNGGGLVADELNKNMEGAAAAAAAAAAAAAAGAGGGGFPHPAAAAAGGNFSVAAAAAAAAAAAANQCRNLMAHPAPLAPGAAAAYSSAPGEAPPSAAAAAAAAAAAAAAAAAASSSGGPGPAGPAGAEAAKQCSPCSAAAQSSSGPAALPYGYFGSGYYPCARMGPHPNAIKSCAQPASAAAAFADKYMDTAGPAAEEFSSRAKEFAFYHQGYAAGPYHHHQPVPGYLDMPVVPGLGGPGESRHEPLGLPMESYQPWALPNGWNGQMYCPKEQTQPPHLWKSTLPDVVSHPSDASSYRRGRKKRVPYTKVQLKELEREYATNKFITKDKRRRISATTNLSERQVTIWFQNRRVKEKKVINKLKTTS
# Sequence of E3 ubiquitin-protein ligase XIAP (Homo sapiens) (P98170 whole entry, looked up): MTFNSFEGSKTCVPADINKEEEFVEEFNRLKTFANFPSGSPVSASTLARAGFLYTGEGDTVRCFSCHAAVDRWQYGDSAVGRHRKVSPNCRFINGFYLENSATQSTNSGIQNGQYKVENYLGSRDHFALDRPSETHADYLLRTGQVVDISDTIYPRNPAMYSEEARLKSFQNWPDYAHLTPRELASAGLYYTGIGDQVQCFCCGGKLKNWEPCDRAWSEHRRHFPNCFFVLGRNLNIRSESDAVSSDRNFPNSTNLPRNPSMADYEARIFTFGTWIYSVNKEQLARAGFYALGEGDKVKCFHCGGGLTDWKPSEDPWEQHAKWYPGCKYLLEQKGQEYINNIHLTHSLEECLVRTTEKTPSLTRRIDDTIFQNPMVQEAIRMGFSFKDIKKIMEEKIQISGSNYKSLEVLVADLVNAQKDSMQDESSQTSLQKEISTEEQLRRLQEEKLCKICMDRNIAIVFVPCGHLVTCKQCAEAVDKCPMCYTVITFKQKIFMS
# Sequence of Dihydroorotate dehydrogenase (quinone), mitochondrial (Plasmodium falciparum (isolate 3D7)) (Q08210 whole entry, looked up): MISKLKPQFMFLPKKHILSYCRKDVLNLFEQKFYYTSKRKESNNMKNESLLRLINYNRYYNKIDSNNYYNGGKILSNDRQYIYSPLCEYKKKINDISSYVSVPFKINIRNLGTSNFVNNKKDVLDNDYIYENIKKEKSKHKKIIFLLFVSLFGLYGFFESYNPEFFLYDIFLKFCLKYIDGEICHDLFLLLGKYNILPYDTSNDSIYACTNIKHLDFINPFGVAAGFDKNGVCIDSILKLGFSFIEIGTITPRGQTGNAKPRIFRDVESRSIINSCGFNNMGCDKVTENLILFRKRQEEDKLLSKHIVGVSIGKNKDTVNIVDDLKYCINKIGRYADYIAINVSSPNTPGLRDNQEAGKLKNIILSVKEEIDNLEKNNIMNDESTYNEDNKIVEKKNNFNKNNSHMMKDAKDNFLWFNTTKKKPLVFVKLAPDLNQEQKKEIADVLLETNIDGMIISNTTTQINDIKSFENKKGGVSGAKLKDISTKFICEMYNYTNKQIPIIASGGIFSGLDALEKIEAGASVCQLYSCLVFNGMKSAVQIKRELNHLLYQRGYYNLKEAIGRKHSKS
Structure (SMILES),z-score [1],z-score [2],z-score [3],composite z-score [4],z-score [5],z-score [6],z-score [7],z-score [8],z-score [9],composite z-score [10],composite z-score [11],composite z-score [12],z-score [13],z-score [14],z-score [15],z-score [16]
CCN(CC)c1ccc(N2CC=CC34O[C@@H]5C=CCOC(=O)[C@@H]5[C@H]3C(=O)N(CCCO)[C@@H]4C2=O)cc1 (stereo not given in full),-0.527,-0.746 (inactive),0.242 (inactive),-1.47 (inactive),0.537 (inactive),-0.049 (inactive),1.27 (inactive),0.715 (inactive),0.4,0.107,0.309 (inactive),0.306,-1.55,-4.02 (inactive),-0.232 (inactive),-0.569 (inactive)
CCOC(=O)C1=CC[C@@H](c2ccccc2)N(S(=O)(=O)C[Si](C)(C)C)[C@H]1c1ccccc1,0.128,0.945 (inactive),-0.013 (inactive),0.407 (inactive),0.257 (inactive),-0.42 (inactive),-0.618 (inactive),-1.59 (inactive),0.343,-0.125,0.127 (inactive),0.704,-1.86,-1.35 (inactive),0.587 (inactive),0.496 (inactive)
CCCCCCc1nc(-c2ccc(OC)nc2)cc2c1[Si](C(C)C)(C(C)C)OC2,0.0579,0.721 (inactive),0.426 (inactive),-3.12 (inactive),-0.0391 (inactive),-0.483 (inactive),0.37 (inactive),0.212 (inactive),0.343,-0.0525,-0.0275 (inactive),-0.019,-1.99,-3.55 (inactive),-0.0362 (inactive),0.237 (inactive)
C=CCC(OC(C)=O)[C@@H]1[C@@H](N(Cc2cc3ccccc3o2)C(=O)c2ccc(-c3ccccc3)cc2)c2cc(OCCCO)ccc2N1C(=O)c1ccc2ccccc2n1 (stereo not given in full),-0.0694,0.848 (inactive),0.943 (inactive),0.706 (inactive),0.35 (inactive),0.913 (inactive),0.965 (inactive),0.553 (inactive),0.97,-0.0818,-0.341 (inactive),-0.317,-1.49,-1.34 (inactive),-0.203 (inactive),-0.103 (inactive)
[N-]=[N+]=NCc1ccccc1C[C@]1(C(=O)NCc2ccccc2)N=C(c2ccc(OCCCO)cc2)O[C@H]1c1ccccc1CN=[N+]=[N-],-0.907,0.831 (inactive),-0.153 (inactive),0.238 (inactive),1.32 (inactive),0.832 (inactive),3.04 (inactive),1.01 (inactive),-0.28,-0.0559,0.99 (inactive),0.628,-2.24,4.04 (inactive),-0.347 (inactive),0.0031 (inactive)
C=C(/C(=C/C[C@H](OC(=O)c1ccncc1)c1ccccc1OCCO)c1cc(C(=O)OC)ccc1OC)C(C)C,0.456,0.0223 (inactive),-0.493 (inactive),-4.24 (inactive),0.297 (inactive),0.0488 (inactive),-0.822 (inactive),-0.869 (inactive),0.956,-0.0478,-0.0121 (inactive),0.605,-2.85,-4.77 (inactive),-0.529 (inactive),-0.789 (inactive)
CN(C)CCCNC(=O)[C@@]1(Cc2ccccc2I)c2ccccc2C(=O)N(Cc2ccccc2)[C@H]1c1ccc(CO)cc1,-3.78,-3.24 (inactive),-0.892 (inactive),-0.19 (inactive),0.292 (inactive),0.209 (inactive),0.0574 (inactive),0.252 (inactive),-1.89,0.24,0.869 (inactive),0.828,-2.21,-0.783 (inactive),0.22 (inactive),0.276 (inactive)
O=C(NCCO)C1=C[C@H](Oc2ccccc2I)[C@@H](O)[C@H](NCc2ccc(F)cc2)C1,-1.47,-2.04 (inactive),-0.206 (inactive),-0.287 (inactive),0.367 (inactive),0.423 (inactive),-0.802 (inactive),-1.44 (inactive),-0.264,0.181,0.234 (inactive),-0.875,-1.61,-6.81 (inactive),0.079 (inactive),-0.34 (inactive)
COC(=O)[C@@]1(Cc2ccc(F)cc2)[C@H]2c3cc(C(=O)N(C)C)n(CCN4CCOCC4)c3C[C@H]2CN1C(=O)c1ccccc1,0.255,1.22 (inactive),-0.663 (inactive),-0.521 (inactive),0.0818 (inactive),0.7 (inactive),0.187 (inactive),-0.957 (inactive),0.874,0.138,0.673 (inactive),0.811,-1.45,-6.83 (inactive),-0.366 (inactive),-0.245 (inactive)
CN(C)CCCCNC(=O)[C@H]1C[C@H]2C(=O)N[C@@H](Cc3ccccc3)C(=O)N2[C@H]1c1cccc(OCCO)c1,1.36,-0.456 (inactive),1.38 (inactive),0.65 (inactive),-0.254 (inactive),-0.372 (inactive),0.553 (inactive),0.862 (inactive),1.06,0.0512,-0.0743 (inactive),-0.0022,-0.0613,-3.06 (inactive),-0.826 (inactive),-0.851 (inactive)

# Source: PubChem BioAssay
